According to PubChem BioAssay (Tox21):
Records with an inconclusive call do not appear. Activity calls are given as the source filed them. Unless noted, calls follow the shape of the dose curve; as a rule, active = well fitted curve in the direction sought with a large enough effect in the repeat runs; inconclusive = weak or mixed curves; inactive = no such curve, though single readings can be large; an effect the other way counts as inactive or inconclusive.

How the values were obtained:
[1] = target: Estrogen receptor beta (Homo sapiens) (UniProt Q92731); assay: qHTS assay to identify small molecule antagonists of the estrogen receptor beta (ER-beta) signaling pathway (AID 1259378; active = well fitted inhibition curve with a large enough effect in the signal ratio in the repeat runs, not every such curve was filed as active; the % refers to the signal ratio)
Chain of Estrogen receptor beta (Homo sapiens) (Q92731 whole entry, looked up): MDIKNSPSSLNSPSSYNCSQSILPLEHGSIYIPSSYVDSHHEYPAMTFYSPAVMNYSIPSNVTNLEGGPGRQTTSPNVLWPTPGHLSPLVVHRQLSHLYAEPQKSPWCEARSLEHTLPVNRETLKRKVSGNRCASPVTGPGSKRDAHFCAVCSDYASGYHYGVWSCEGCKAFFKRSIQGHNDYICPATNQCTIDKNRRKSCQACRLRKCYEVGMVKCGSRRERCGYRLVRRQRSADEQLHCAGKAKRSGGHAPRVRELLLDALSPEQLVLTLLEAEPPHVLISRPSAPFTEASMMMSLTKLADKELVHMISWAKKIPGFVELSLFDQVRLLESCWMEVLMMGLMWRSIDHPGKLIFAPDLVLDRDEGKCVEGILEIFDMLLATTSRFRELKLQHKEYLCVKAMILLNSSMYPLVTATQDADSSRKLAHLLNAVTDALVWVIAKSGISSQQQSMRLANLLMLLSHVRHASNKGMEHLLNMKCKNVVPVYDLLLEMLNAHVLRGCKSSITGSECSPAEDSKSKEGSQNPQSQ
Summary of the method: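 ER-beta-UAS-bla HEK293T cells in 2% charcoal-stripped FBS medium treated with compound plus 1nM final 17-beta-estradiol for 16 hr at 37C. Beta-lactamase reporter read by FRET substrate fluorescence after 2 hours at room temperature.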

[2] = qHTS assay to identify small molecule agonists of the androgen receptor (AR) signaling pathway in the presence of an antagonist - cell viability counter screen (AID 1259379);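 also: MDA-kb2 human breast cancer cells carrying an MMTV luciferase reporter; series mostly up to about 92 µM; nearly all actives have a fitted effect of over 25% in size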
Summary of the method: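 Each compound was tested at 15 concentrations on MDA-kb2 cells in the presence of 3.0uM nilutamide. Viability was measured by CellTiter-Fluor fluorescence after a 16 hr incubation at 37C in a CO2-free atmosphere.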

[3] = qHTS assay to identify small molecule agonists of the estrogen receptor beta (ER-beta) signaling pathway - cell viability counter screen (AID 1259380); also: nearly all actives have a fitted effect of over 30% in size
Summary of the method: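 Compounds dissolved in DMSO were pin-transferred onto ER-beta-UAS-bla HEK293T cells that had settled 6 hr, and exposure ran 16 hr at 37C. Following the reporter read, CellTiter-Glo luminescence after 30 min at room temperature indicated cytotoxicity.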

[4] = target: Androgen receptor (Homo sapiens) (UniProt P10275); assay: qHTS assay to identify small molecule agonists of the androgen receptor (AR) signaling pathway in the presence of an antagonist (AID 1259381; calls by dose curve; also: nearly all actives have a fitted effect of over 15% in size)
Chain of Androgen receptor (Homo sapiens) (P10275 whole entry, looked up): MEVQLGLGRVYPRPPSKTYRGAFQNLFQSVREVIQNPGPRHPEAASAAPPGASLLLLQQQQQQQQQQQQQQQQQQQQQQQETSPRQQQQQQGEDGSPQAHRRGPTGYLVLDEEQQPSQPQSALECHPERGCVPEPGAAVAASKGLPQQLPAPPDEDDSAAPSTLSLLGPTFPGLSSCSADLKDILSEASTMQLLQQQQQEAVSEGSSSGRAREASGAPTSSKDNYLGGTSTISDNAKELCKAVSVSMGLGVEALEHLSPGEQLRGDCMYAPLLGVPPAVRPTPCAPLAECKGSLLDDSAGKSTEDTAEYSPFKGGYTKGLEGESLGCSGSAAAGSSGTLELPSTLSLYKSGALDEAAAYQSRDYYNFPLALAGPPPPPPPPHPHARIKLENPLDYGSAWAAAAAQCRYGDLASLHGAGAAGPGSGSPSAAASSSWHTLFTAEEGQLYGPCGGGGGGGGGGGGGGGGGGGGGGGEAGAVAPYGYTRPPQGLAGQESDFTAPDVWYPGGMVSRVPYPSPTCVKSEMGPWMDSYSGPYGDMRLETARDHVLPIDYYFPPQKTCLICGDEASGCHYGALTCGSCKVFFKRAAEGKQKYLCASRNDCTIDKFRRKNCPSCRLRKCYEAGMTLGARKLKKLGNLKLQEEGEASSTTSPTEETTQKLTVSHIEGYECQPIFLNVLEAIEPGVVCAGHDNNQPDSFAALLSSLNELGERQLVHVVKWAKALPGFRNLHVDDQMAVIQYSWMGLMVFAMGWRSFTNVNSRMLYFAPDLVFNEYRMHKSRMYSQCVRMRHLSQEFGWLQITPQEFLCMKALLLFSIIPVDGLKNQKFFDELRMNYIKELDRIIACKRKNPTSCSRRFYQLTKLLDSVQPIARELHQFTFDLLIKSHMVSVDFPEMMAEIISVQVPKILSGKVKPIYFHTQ
Summary of the method: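 Plated MDA-kb2 cells (3,000/well) were pre-incubated 5hr, given nilutamide (3.0uM final) or buffer, then dosed with compounds in DMSO at 15 concentrations. Luciferase activity was quantified by luminescence after 16hr at 37C.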

[5] = target: Estrogen receptor (Homo sapiens) (UniProt P03372); assay: qHTS assay to identify small molecule agonists of the estrogen receptor alpha (ER-alpha) signaling pathway in the presence of an antagonist (AID 1259383; calls by dose curve; also: top concentration of the series differs between compounds; nearly all actives have a fitted effect of over 15% in size)
Chain of Estrogen receptor (Homo sapiens) (P03372 whole entry, looked up): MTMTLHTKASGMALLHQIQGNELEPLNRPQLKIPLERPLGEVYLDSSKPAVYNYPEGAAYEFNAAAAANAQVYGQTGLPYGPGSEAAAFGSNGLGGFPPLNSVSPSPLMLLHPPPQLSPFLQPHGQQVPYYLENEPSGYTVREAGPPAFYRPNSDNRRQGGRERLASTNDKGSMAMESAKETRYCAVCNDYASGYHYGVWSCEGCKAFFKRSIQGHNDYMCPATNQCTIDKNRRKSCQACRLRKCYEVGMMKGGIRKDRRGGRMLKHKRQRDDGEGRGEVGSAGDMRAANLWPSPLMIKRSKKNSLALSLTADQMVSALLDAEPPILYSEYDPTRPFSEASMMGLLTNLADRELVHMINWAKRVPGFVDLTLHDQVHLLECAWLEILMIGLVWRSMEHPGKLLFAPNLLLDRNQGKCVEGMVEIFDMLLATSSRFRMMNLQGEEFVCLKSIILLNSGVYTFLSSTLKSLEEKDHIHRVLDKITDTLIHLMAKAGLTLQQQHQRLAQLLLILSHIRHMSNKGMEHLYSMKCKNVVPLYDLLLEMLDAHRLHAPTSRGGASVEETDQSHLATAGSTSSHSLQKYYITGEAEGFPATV
Summary of the method: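 Luminescent ERE-luciferase reporter, VM7Luc4E2 cells (endogenous ER-alpha); 10.0nM ICI-182,780 final; 15-point compound titration; 22hr at 37C; ONE-Glo, 30min RT.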

[6] = qHTS assay to identify small molecule agonists or antagonists of the thyroid stimulating hormone receptor (TSHR) signaling pathway - wild type cell line counter screen (AID 1259384; calls by dose curve)
Summary of the method: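 Wild-type Hek293 cells, 800/well, 18 h at 37C, then compound with Ro20-1724 for 30 min RT. cAMP by HTRF (cAMP-d2/anti-cAMP cryptate), 1 h RT, fluorescence read. 15 concentrations, triplicates.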

[7] = target: Thyrotropin receptor (Homo sapiens) (UniProt P16473); assay: qHTS assay to identify small molecule antagonists of the thyroid stimulating hormone receptor (TSHR) signaling pathway (AID 1259385; calls by dose curve; also: nearly all actives have a fitted effect of over 20% in size)
Chain of Thyrotropin receptor (Homo sapiens) (P16473 whole entry, looked up): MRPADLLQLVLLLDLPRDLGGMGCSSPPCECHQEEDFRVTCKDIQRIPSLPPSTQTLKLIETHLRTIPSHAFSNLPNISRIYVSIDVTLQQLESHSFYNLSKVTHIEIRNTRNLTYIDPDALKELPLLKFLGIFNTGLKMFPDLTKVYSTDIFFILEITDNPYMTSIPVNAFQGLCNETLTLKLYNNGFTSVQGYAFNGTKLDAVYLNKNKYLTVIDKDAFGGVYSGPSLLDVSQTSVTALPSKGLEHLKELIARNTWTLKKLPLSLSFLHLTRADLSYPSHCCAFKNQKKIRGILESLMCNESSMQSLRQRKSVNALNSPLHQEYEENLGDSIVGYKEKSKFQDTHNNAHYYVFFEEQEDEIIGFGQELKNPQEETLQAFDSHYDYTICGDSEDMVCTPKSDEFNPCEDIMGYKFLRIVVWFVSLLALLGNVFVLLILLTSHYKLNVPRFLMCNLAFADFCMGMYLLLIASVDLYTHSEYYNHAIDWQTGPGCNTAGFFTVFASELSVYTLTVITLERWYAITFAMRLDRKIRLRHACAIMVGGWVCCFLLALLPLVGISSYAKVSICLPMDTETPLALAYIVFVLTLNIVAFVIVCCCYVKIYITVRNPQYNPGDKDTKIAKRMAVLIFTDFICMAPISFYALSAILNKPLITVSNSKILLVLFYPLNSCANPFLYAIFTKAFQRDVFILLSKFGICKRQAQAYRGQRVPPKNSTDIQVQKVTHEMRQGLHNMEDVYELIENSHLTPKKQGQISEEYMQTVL
Summary of the method: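 TSHR-HEK293 cells (800/well) plated 18 h, then compounds with Ro20-1724 and TSH at 1.5 ng/mL final, 30 min at room temperature. cAMP quantified by HTRF (cAMP-d2/anti-cAMP-cryptate, 1 h); 15 concentrations in triplicate.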

[8] = qHTS assay to identify small molecule agonists of the estrogen receptor alpha (ER-alpha) signaling pathway in the presence of an antagonist - cell viability counter screen (AID 1259386);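 also: series mostly up to about 92 µM; cells exposed to compounds for 22 h at 37 °C before the viability read; nearly all actives have a fitted effect of over 30% in size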
Summary of the method: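 Using estrogen-depleted VM7Luc4E2 cells, the 15-concentration compound series was applied together with 10.0nM ICI-182,780 and incubated 22hr at 37C/5% CO2. Cell viability was then scored by CellTiter-Fluor.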

[9] = target: Progesterone receptor (Homo sapiens) (UniProt P06401); assay: qHTS assay to identify small molecule agonists of the progesterone receptor (PR) signaling pathway (AID 1346784; calls by dose curve; also: nearly all actives have a fitted effect of over 30% in size)
Chain of Progesterone receptor (Homo sapiens) (P06401 whole entry, looked up): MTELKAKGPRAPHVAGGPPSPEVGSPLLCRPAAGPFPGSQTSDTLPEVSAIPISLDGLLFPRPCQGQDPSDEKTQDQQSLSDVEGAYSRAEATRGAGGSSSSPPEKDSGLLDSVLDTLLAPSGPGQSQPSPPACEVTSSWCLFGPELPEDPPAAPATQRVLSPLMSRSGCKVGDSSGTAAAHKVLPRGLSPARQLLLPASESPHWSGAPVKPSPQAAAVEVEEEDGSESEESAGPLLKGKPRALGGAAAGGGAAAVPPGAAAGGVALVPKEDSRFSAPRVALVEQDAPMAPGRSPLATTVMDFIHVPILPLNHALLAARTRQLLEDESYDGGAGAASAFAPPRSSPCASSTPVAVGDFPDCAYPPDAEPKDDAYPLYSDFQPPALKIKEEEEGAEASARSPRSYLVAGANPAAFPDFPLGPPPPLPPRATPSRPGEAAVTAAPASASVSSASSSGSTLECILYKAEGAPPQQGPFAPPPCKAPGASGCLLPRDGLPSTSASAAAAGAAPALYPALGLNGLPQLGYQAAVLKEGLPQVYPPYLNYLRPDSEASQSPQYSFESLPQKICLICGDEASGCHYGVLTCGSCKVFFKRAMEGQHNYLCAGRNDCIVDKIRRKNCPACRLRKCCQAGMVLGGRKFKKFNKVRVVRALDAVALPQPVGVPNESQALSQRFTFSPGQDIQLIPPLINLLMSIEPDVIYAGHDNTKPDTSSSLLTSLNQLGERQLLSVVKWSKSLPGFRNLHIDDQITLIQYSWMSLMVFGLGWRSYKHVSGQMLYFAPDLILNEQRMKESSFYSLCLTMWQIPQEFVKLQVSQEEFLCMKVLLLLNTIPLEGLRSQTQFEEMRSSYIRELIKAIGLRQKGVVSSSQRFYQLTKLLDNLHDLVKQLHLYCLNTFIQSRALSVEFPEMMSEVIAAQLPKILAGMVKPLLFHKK
Summary of the method: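 Beta-lactamase reporter read-out: after 16 hr compound treatment at 37C and a further 2 hr at room temperature with LiveBLAzer B/G FRET substrate, fluorescence was measured in PR-UAS-bla HEK 293T cells grown in 2% charcoal-stripped serum.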

[10] = target: Progesterone receptor (Homo sapiens) (UniProt P06401); assay: qHTS assay to identify small molecule antagonists of the progesterone receptor (PR) signaling pathway (AID 1346795; active = well fitted inhibition curve with a large enough effect in the signal ratio in the repeat runs, not every such curve was filed as active; the % refers to the signal ratio)
Summary of the method: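 Read-out is fluorescence from the LiveBLAzer B/G FRET substrate, cleaved by a UAS-controlled beta-lactamase in PR-UAS-bla HEK293T cells after 16 hr exposure to compound plus 1 nM promegestone (final), followed by 2 hr at room temperature.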

[11] = qHTS assay to identify small molecule antagonists of the progesterone receptor (PR) signaling pathway - cell viability counter screen (AID 1346798);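 also: HEK293T PR-UAS-bla cells stimulated with the agonist R5020; series mostly up to about 92 µM; nearly all actives have a fitted effect of over 50% in size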
Summary of the method: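 HEK293T PR-UAS-bla, 2% charcoal-stripped FBS; 4 hr pre-plate; cpd + R5020, 16 h 37C; LiveBLAzer read first; then CellTiter-Glo 30 min RT, luminescence.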

[12] = qHTS assay to identify small molecule agonists of the progesterone receptor (PR) signaling pathway - cell viability counter screen (AID 1346799; calls by dose curve; also: nearly all actives have a fitted effect of over 45% in size)
Summary of the method: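 Luminescence from CellTiter-Glo, added after the beta-lactamase FRET read in the same wells, gave cytotoxicity in PR-UAS-bla HEK293T cells treated with compounds for 16 hr at 37C.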

[13] = qHTS assay to identify small molecule antagonists of the TGF-beta/Smad signaling pathway - cell viability counter screen (AID 1346824); also: nearly all actives have a fitted effect of over 50% in size
Summary of the method: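 SBE-bla HEK 293T cells, incubated overnight, then compound plus 0.25 ng/mL TGF-beta1 (stock added) for 5 hr at 37 C. Viability was read in the same wells by CellTiter-Glo luminescence after 30 min at room temperature.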

[14] = qHTS assay to identify small molecule agonists of the TGF-beta/Smad signaling pathway - cell viability counter screen (AID 1346829); also: top concentration of the series differs between compounds; nearly all actives have a fitted effect of over 45% in size
Summary of the method: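 CellTiter-Glo luminescence readout; SBE-bla HEK 293T cells, overnight plating, compound 5 hr at 37 C/5% CO2, then bla substrate 2 hr RT, then CellTiter-Glo 30 min RT.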

[15] = qHTS assay to identify small molecule agonists of the TGF-beta/Smad signaling pathway (AID 1346859; active = well fitted activation curve with a large enough effect in the signal ratio in the repeat runs, not every such curve was filed as active; the % refers to the signal ratio; also: series mostly up to about 77 µM)
Summary of the method: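 SBE-bla HEK 293T, 4,000 cells/well, plated o/n; cpd in DMSO, 5 hr, 37 C/5% CO2; B/G FRET substrate 2 hr RT; ex 405, em 460/530 nm.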

[16] = Human pregnane X receptor (PXR) small molecule agonists, qHTS cell viability counter screen (AID 1346977); also: nearly all actives have a fitted effect of over 50% in size
Summary of the method: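 PXR-Luc HepG2, 2,000 cells/well, 5% charcoal-stripped FBS; 5hr settle; cpd 24hr, 37C/5% CO2; CellTiter-Fluor at 23hr, read 1hr later (fluorescence).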

[17] = qHTS assay to identify small molecule antagonists of the estrogen receptor beta (ER-beta) signaling pathway - cell viability counter screen (AID 1259382); also: series mostly up to about 92 µM; nearly all actives have a fitted effect of over 55% in size
Summary of the method: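 CellTiter-Glo ATP luminescence measured after the LiveBLAzer read in the same wells; ER-beta-UAS-bla HEK293T cells, 16 hr compound treatment with 1nM 17-beta-estradiol agonist at 37C, 5% CO2.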

[18] = target: Thyrotropin-releasing hormone receptor (Homo sapiens) (UniProt P34981); assay: qHTS assay to identify small molecule antagonists of the thyrotropin-releasing hormone receptor (TRHR) signaling pathway (AID 1346877; active = well fitted inhibition curve with a large enough effect in the repeat runs, not every such curve was filed as active; also: series mostly up to about 51 µM)
Chain of Thyrotropin-releasing hormone receptor (Homo sapiens) (P34981 whole entry, looked up): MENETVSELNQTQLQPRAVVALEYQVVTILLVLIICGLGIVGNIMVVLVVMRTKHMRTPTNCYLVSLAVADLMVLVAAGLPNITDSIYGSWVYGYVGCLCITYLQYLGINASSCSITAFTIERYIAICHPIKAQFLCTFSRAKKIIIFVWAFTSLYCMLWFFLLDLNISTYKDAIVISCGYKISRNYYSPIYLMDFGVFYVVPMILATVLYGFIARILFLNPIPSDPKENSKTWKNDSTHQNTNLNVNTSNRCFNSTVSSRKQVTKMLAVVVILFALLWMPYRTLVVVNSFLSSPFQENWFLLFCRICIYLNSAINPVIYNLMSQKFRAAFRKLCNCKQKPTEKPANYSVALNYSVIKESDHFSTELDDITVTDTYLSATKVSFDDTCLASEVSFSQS
Summary of the method: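 Calcium signal in dye-loaded TRHR/HEK293 cells; compounds added 5 min before TRH (1 nM final); fluorescence monitored 3 min at 1 s steps.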

[19] = target: Thyrotropin-releasing hormone receptor (Homo sapiens) (UniProt P34981); assay: qHTS assay to identify small molecule agonists of the thyrotropin-releasing hormone receptor (TRHR) signaling pathway (AID 1346891; calls by dose curve; also: series mostly up to about 58 µM)
Summary of the method: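 Intracellular calcium rise, read as fluorescence every second for 3 min, served as the agonist signal in dye-loaded HEK293 cells expressing TRHR; each compound ran at 15 concentrations in triplicate.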

Measured: Potency

Cc1cccc(N(C)C)c1
inactive: [1] | [2] | [3] | [4] | [5] | [6] | [7] | [8] | [9] | [10] | [11] | [12] | [13] | [14] | [15] | [16]

CO[Si](CCC1CCC2OC2C1)(OC)OC (stereo unspecified)
inactive: [2] | [3] | [4] | [17] | [5] | [6] | [7] | [8] | [9] | [10] | [11] | [12] | [13] | [14] | [15] | [18] | [19] | [16]

CCOC(/C=C(\C)CCC=C(C)C)OCC
inactive: [1] | [2] | [3] | [17] | [5] | [6] | [7] | [9] | [10] | [11] | [13] | [15] | [18] | [19] | [16]

CCCCCCCC/C=C\CCCCCCCC(=O)OCCOC(=O)CCCCCCC/C=C\CCCCCCCC
inactive: [1] | [2] | [3] | [5] | [6] | [8] | [9] | [11] | [12] | [13] | [14] | [15]
